Structures are written as SMILES. Several values for one entry are separate records, joined by “and”; a condition that tells them apart may be missing. Identical values can stand only once. This is part of a sample that, as a whole, favours compounds with a hit. Of some 83,000 tested, about 20% had one in any assay.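 Plates (96-well) were seeded with cells, treated with compound at one concentration, and incubated for 48 hours before percent growth was determined.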 Activity calls are given as the source filed them.

For the first test, the system named is HCC-2998 colon. As to the kind of experiment: NCI-60 one-dose screen, 48 h (100 = growth as untreated, 0 = no growth, -100 = all killed). Particulars: 10 µM. On the procedure: Growth inhibition of the HCC-2998 human tumor cell line is measured as a screen for anti-cancer activity. Cells are grown in 96 well plates and exposed to the test compound for 48 hours. Compounds are tested at a single concentration, which is 10^-5 M for most compounds. The reported endpoint is percent growth (GI% or GIPRCNT), where numbers from 0 - 100% represent growth inhibition, and numbers from -100% - 0 represent cell death. For example, a value of 40 represents 60% growth inhibition. A value of 0 means no net growth occurred over the course of the experiment. A value of -40 indicates 40% of cells at the beginning of the experiment died by the end of the experiment. A value of -100 means all cells are dead at the end of the experiment.
NCI-60 Human Tumor Cell Lines Screen was performed using the standard one-dose NCI protocol, which is described in more detail at https://dtp.cancer.gov/discovery_development/nci-60/default.htm.
Compounds with GIPRCNT values below 10 were considered active. Activity score was based on GIPRCNT using the following formula: […]
Score is 0 for GIPRCNT values of 100 or above, 50 for GIPRCNT values of 0, and 100 for GIPRCNT values of -100.
Consider `CC(=O)/C=C/c1ccc(OCc2ccc(Cl)cc2)cc1`, for which the growth was 101% (inactive).

Staying with this test, now noted: 10 µM unless noted.
Turning to `COc1cc(CO)cc2cc3ccccc3nc12`, the growth is 106% (inactive).

`Nc1ccccc1SC(CC(=O)c1ccccc1)c1ccc([N+](=O)[O-])cc1` (stereo not given): the growth was 101% (inactive).

With `C=C(C)[C@@H]1CC[C@]2(C(=O)N3CCN(C)CC3)CC[C@]3(C)[C@H](CC[C@@H]4[C@@]5(C)CC(CCCNC(C)=O)(CCCNC(C)=O)[C@H](OC(C)=O)C(C)(C)[C@@H]5CC[C@]43C)[C@@H]12`, the growth was 106% (inactive).

In the case of `CC[C@]12CN3CCc4c([nH]c5ccccc45)[C@@](C(=O)OC)(c4cc5c(cc4OC)N(C)[C@H]4[C@@](O)(C(=O)OC)[C@H](OC(C)=O)[C@]6(CC)C=CCN7CC[C@]54[C@@H]76)CC(C3)[C@H]1O2` (stereo not given in full), the growth was -14.6% (active).

For `COc1ccc(Cn2cc(C(=O)Nc3cccnc3Nc3ccccc3)nn2)cc1`, the growth is 88.5% (inactive).

Consider `COc1ccc(C(c2cc(OC)c(OC)c(OC)c2)n2ccnc2)cc1O` (stereo not given), for which the growth is 25% (inactive).

As to `COc1ccc(C(CC(=O)c2ccc3c(c2)OCO3)C(=O)O)cc1OC` (stereo not given), the growth is 104% (inactive) and 105% (inactive).

For the compound `O=C(NNC(=S)Nc1ccccc1)c1ccncc1`, the growth is 109% (inactive).

On to `Cn1cc(-c2nonc2-c2cn(C)c3ccc(Br)cc23)c2ccccc21`, for which the growth is 67.9% (inactive).

Regarding `CCCCCCCCCCCCC[C@H](O)C[C@H](O)[C@H](C)N`, the growth is 26.7% [1.25 µM] (inactive).

Consider `N#Cc1cc(-c2ccnc(Nc3ccc(NC(=O)CCl)cc3)n2)ccc1N1CCCC1`, for which the growth was -79.5% (active).

As to `C/C=C(\C)C(=O)N[C@H]1CC[C@]2(C)C3CC[C@@]4(C)C(CC[C@@H]4C(C)N(C)C)C3CCC2[C@H]1OC(C)=O` (stereo not given in full), the growth is -85.4% (active).

Take `COC1=CC(c2ccc[nH]2)=N/C1=C\c1[nH]c(C)c(C(=O)Oc2ccccc2)c1C`: the growth is -81.6% (active).

For the compound `COc1ccc(C/C(C)=C(/c2ccc(OCCN3CCCCCC3)cc2)c2ccc(OC(=O)c3ccccc3)cc2)cc1`, the growth was 105% (inactive).

For the compound `CCN1C(=S)N(CC)C2C1NC(=S)N2/N=C/C=C/c1ccccc1` (stereo not given), the growth is 56.7% (inactive).

In the case of `O=C(Cn1cc(CN2CCN(c3ccnc4cc(Cl)ccc34)CC2)nn1)Nc1cccc([N+](=O)[O-])c1`, the growth is 106% (inactive).

Turning to `CC[C@H](C)[C@H](NC(=O)[C@H](CCCCN)NC(=O)[C@H](CCCCN)NC(=O)[C@@H](NC(=O)[C@@H](NC(=O)[C@@H](N)Cc1cnc[nH]1)[C@@H](C)CC)[C@@H](C)CC)C(=O)N[C@@H](CCCNC(=N)N)C(=O)N[C@H](C(=O)N[C@@H](Cc1c[nH]c2ccccc12)C(=O)N[C@@H](Cc1ccc(O)cc1)C(=O)N[C@@H](CCCNC(=N)N)C(=O)N[C@@H](CCCCN)C(=O)N[C@@H](C)C(=O)N[C@@H](Cc1c[nH]c2ccccc12)C(=O)N[C@@H](Cc1cnc[nH]1)C(=O)N[C@H](C(=O)N[C@@H](CC(C)C)C(=O)NCC(=O)N[C@@H](CCCCN)C(=O)N[C@H](C(N)=O)C(C)C)C(C)C)[C@@H](C)O`, the growth was 25.7% (inactive).

In the case of `C#CCOc1cccc(Nc2ncc3ncn(C4CCN(C(=O)CCl)C4)c3n2)c1` (stereo not given), the growth was 74.9% [6.25 µM] (inactive).

Consider `COc1cc(NS(=O)(=O)C(C)C)cc(-c2cc(-c3ccc(N4CCNCC4)cc3)cnc2N)c1`, for which the growth is 80.5% (inactive).

For `CCCCC(NC(=O)CN1C(=O)/C(=C/C(C)=C/c2ccccc2)SC1=S)C(=O)O` (stereo not given), the growth is 110% (inactive).

Regarding `O=C(CN1C(=O)S/C(=C\C(Cl)=C\c2ccccc2)C1=O)NC1C=CS(=O)(=O)C1` (stereo not given), the growth is 65.6% (inactive).

For the compound `COc1ccc(Oc2nc(Nc3ccc(N4CCOCC4)cc3)ncc2NC(=O)c2cc(OC)cc(OC)c2)cc1`, the growth was 98.4% (inactive).

As for `Nc1ncc(-c2ccc3ncnc(N4CCc5ccc(Cl)cc54)c3c2)cc1C(F)(F)F`, the growth is 22.3% (inactive).

As to `O=C([C@H]1C[C@H]1c1ccc(S(F)(F)(F)(F)F)cc1)N1CCN(c2cc(Cl)ccc2C(F)(F)F)CC1`, the growth is 96.9% (inactive).

Take `COc1ccc(-c2cc(=O)c3c(O)cc(O)cc3o2)cc1`: the growth is 102% (inactive) and 104% (inactive).

Turning to `O=S(=O)(Nc1ccc(F)cc1)c1ccc(-c2cnc(C3CC3)o2)cc1`, the growth was 56.4% (inactive).

With `O=C1C(c2c[nH]c3ccccc23)=C(c2coc3cc(Br)ccc23)C(=O)N1O`, the growth was 100% (inactive).

As to `CCNC(=S)n1nc(SC)c(C(=O)OCC)c1N`, the growth is 116% (inactive).

Consider `COc1cc(Nc2nc3ccccc3cc2C(=O)Nc2ccc(F)c(F)c2)cc(OC)c1OC`, for which the growth was 45.3% (inactive).

Regarding `c1ccc(-c2cc(-c3cc(-c4ccccc4)on3)no2)cc1`, the growth is 94.2% (inactive).

On to `Cc1ccc(Cc2cnc(NC(=O)c3cc(C)oc3C)s2)cc1`, for which the growth was 89.3% (inactive).

`O=C(CN1C(=O)S/C(=C\C(Cl)=C\c2ccccc2)C1=O)NCCCn1ccnc1`: the growth was 73.5% (inactive).

Consider `Cc1[nH]c(C(=O)Nc2nc3ccc(NC(=O)CCN)cc3s2)c(Cl)c1Cl`, for which the growth was 96.4% (inactive).

For `CCOC(=O)c1cnn(CC(O)CC)c1NC(=O)NCc1ccccc1C(F)(F)F` (stereo not given), the growth was 100% (inactive).

As for `O=C1C(N2CCOCC2)=C(I)C(=O)c2ncccc21`, the growth is 86.8% (inactive).

Take `O=c1c2c([nH]c3ccccc13)CCCC2`: the growth is 55.5% (inactive).

On to `CCCc1cc(C(N)=S)ccn1`, for which the growth is 108% (inactive).

Consider `CCN(CC)CCOc1ccc(/C(=C(\Cl)c2ccccc2)c2ccccc2)cc1`, for which the growth is 35.7% (inactive) and 98.3% (inactive).

The test is the same for the next values; noted with them: 100 µM.
`CC(=O)/C=C/c1ccc(OCc2ccc(Cl)cc2)cc1`: the growth was 60.4% (inactive).

The values are drawn from PubChem BioAssay (NCI).
